# Data: PubChem BioAssay (NCATS)
# Records with an inconclusive call do not appear. Active and inactive are the calls of the source. Calls follow the shape of the dose curve; as a rule, active = well fitted curve in the direction sought with a large enough effect; inconclusive = small, poorly fitted or top-dose-only effect, or another doubt; inactive = no such curve, though single readings can be large or run the other way.
# Target: phosphoglycerate mutase (Leishmania major) (UniProt Q4Q090)
# Assay: qHTS Validation Assay to Find Inhibitors of Phosphoglycerate Mutase (AID 504548);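 also: end-point luminescence from Kinase-GloPlus after the PGAM reaction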
# Conditions: biochemical enzyme activity; series mostly up to 57.5 µM
# Summary of the method: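 L. major PGAM (1.25nM final) was added to substrate buffer and pinned compound, incubated 45 minutes at room temperature, then Kinase-GloPlus added; luminescence read after 10 minutes. Buffer: 100 mM TEA pH 7.6, 5 mM MgCl2, 0.01% Tween-20.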
# phosphoglycerate mutase (Leishmania major), sequence (Q4Q090 1-553): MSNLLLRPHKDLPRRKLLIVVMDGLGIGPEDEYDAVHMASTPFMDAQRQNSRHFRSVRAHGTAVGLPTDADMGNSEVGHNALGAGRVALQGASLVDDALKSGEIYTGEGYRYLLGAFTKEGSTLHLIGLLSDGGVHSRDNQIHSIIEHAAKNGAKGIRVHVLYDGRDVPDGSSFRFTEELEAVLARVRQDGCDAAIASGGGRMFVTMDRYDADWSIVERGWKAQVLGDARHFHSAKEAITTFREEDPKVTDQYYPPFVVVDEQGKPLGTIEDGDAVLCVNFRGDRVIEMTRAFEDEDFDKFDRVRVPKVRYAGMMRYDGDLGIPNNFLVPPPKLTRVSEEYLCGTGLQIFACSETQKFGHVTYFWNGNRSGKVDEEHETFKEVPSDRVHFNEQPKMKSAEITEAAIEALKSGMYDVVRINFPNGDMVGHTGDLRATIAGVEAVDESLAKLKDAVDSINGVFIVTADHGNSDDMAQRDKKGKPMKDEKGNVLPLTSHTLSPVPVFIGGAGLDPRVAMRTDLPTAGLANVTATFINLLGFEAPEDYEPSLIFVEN
row,Compound,outcome
1,CC(C)C[C@H]1C(=O)N2CCC[C@H]2[C@]2(O)O[C@](NC(=O)[C@@H]3C=C4c5cccc6[nH]c(Br)c(c56)C[C@H]4N(C)C3)(C(C)C)C(=O)N12,inactive
2,N[C@H](CO)C(=O)O,inactive
3,CC1(C)CCC(NC(=O)[C@@H](N)CCC(=O)O)CC1,inactive
4,COc1cc2c(cc1O)CC[C@@H]1[C@@H]2CC[C@]2(C)[C@@H](O)CC[C@@H]12,inactive
5,Oc1ccc(O)cc1,inactive
6,C[C@@H]1C(=O)NC2=Nc3cccc(Cl)c3CN21,inactive
7,C[N+]1(CCCCC[N+]2(C)CCCC2)CCCC1,inactive
8,O=C1CCC(c2ccc(-n3ccnc3)cc2)=NN1,inactive
9,CNCCC(Oc1ccccc1C)c1ccccc1 (configuration not stated),inactive
10,CN1C2CCC1CC(OC(=O)c1c[nH]c3ccccc13)C2 (configuration not stated),inactive
11,C[C@]12CC[C@@H]3c4ccc(O)cc4CC[C@H]3[C@@H]1CC[C@@H]2O,inactive
12,CC(=O)O[C@H]1C[C@@H]2CC[C@@H]3[C@H](CC[C@@]4(C)[C@H]3C[C@H]([N+]3(C)CCCCC3)[C@@H]4OC(C)=O)[C@@]2(C)C[C@@H]1[N+]1(C)CCCCC1,inactive
13,CCCC1O[C@@H]2C[C@H]3[C@@H]4CCC5=CC(=O)C=C[C@]5(C)[C@H]4[C@@H](O)C[C@]3(C)[C@]2(C(=O)CO)O1 (some centres not stated),inactive
14,CNCCC=C1c2ccccc2CCc2ccccc21,inactive
15,O=C(O)c1cc2cc(Cc3cccnc3)ccc2o1,inactive
16,CC(CCc1ccccc1)NCC(O)c1ccc(O)c(C(N)=O)c1 (configuration not stated),inactive
17,Nc1cc(Cl)c(NC2=NCCN2)c(Cl)c1,inactive
